For 13 compounds, AC50 results are on record in publication PMC6792352, “Limited Chemical Structural Diversity Found to Modulate Thyroid Hormone Receptor in the Tox21 Chemical Library” (Environmental Health Perspectives, 2019).

For orientation: AC50 means the concentration at which the activity in the assay is half-maximal.

Each structure is given as a SMILES string. Structures can show the parent of a compound that is named as a salt. Where only a bound is given, the exact number is not on record here.

In the assay the test system is thyroid hormone receptor (endogenous TRα and TRβ). Details: species or system GH3-TRE-Luc (rat pituitary); GH3-TRE-Luc luciferase reporter, antagonist mode against 1 nM T3, loss of signal, qHTS. Particulars: read-out: Average AC50 (uM) GH3-TRE-Antag, antagonist mode, 1 nM T3, no GH3 cytotoxicity hit.
In the case of `CCOc1ccc2nc3cc(N)ccc3c(N)c2c1` [Ethacridine lactate hydrate], the AC50 came to 40.1 µM.
Next, `COC(=O)Nc1ccc(Cl)c(Cl)c1` [Swep]: above 90 µM; `CO[C@@H]1[C@H](OC(=O)/C=C/C=C/C=C/C=C/C(=O)O)CC[C@]2(CO2)[C@H]1[C@@]1(C)O[C@@H]1CC=C(C)C` [Fumagillin]: 0.0177 µM.
For the compound `Cc1cc(-n2c(=O)[nH]c(=O)n(C)c2=O)ccc1Oc1ccc(S(=O)(=O)C(F)(F)F)cc1` [Toltrazuril sulfone], the half-maximal activity concentration (AC50) amounted to 51.6 µM.
Take `CCN(CC)c1ccc2c(C)cc(=O)oc2c1` [7-Diethylamino-4-methylcoumarin]: the AC50 was determined as 85.7 µM.
`COC(C)(C)CCCC(C)C/C=C/C(C)=C/C(=O)OC(C)C` (stereo not shown) [Methoprene]: the AC50 is 43.4 µM.
Next, `C=CCOC(=O)/C=C\C(=O)OCC=C` [Diprop-2-en-1-yl (2Z)-but-2-enedioate]: 79.2 µM; `O=C(O)Cc1sc(-c2ccccc2)nc1-c1ccc(Cl)cc1` [Fentiazac]: above 50 µM.
With `CC(C)Oc1cccc(NC(=O)c2ccccc2C(F)(F)F)c1` [Flutolanil], the AC50 was above 90 µM.
In the case of `CCN(CC)CCOC(=O)[C@H](Cc1cccc2ccccc12)C[C@H]1CCCO1` [Nafronyl oxalate] it was 10.7 µM; in that of `COc1ccc(C(CN(C)C)C2(O)CCCCC2)cc1` (stereo not shown) [Venlafaxine hydrochloride], 71 µM; in that of `COC(=O)c1c(Cl)c(Cl)c(C(=O)OC)c(Cl)c1Cl` [Chlorthal-dimethyl], 72.5 µM.
In the case of `CCCCOC(=O)CC(CC(=O)OCCCC)(OC(C)=O)C(=O)OCCCC` [Acetyl tributyl citrate] it was 35.1 µM.
